Screens: PubChem, several laboratories
PERK inhibitor: block of dimerizer-induced PERK translation repression, primary screen, PERK inhibitor project, CHO PERK-DD cells, SEAP luminescence, HTS | actives 0.17% (n = 220,000) | inhibition, % at 5.6 µM | CHO PERK-DD fusion, SEAP luminescence translation reporter | Eukaryotic translation initiation factor 2-alpha kinase 3 (Homo sapiens), Q9NZJ5;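 active = inhibition above the mean inhibition of all tested compounds plus 3 SD, set separately per screening campaign, cut at about 2.9% in these data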;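 also: PERK kinase domain activated by AP20187 dimerizer at 100 nM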
m-calpain inh: inhibitors of pig calpain II, primary screen, biochemical, fluorogenic peptide substrate, 1536-well; purified calpain II, 30 min; inhibition, % at 16 µM; actives 0.37% (n = 220,000); AID 1236, 2008;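 active = inhibition above about 50%, limit read from the data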
S1P4 ag: S1P4 receptor agonists, primary screen, cell-based. AID 1509, 2009. Sphingosine 1-phosphate receptor 4 (Homo sapiens), O95977. actives 0.35% (n = 220,000). S1P4-expressing cell line, agonist reporter assay. activation, % at 4.98 µM; in the data active = activation above about 11%
S1P4 antag: S1P4 receptor antagonists, primary screen, cell-based. S1P4-expressing cells, antagonist mode, reporter read-out. inhibition, % at 4.98 µM. Sphingosine 1-phosphate receptor 4 (Homo sapiens), O95977. AID 1510, 2009. actives 0.26% (n = 220,000); in the data active = inhibition above about 29%
S1P3 antag: S1P3 receptor antagonists, primary screen, cell-based; actives 0.27% (n = 170,000); inhibition, % at 4.98 µM; CHO S1P3 NFAT-BLA reporter, FRET fluorescence, antagonist mode; AID 485, 2006; Sphingosine 1-phosphate receptor 3 (Homo sapiens), Q99500;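 active = inhibition above the plate cutoff, the mean inhibition of test wells on that plate plus 3 SD, cut at about 28% in these data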;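 also: cells challenged with S1P at its EC80 of 0.8 µM; blue over green emission ratio from cleaved BLA substrate after 4 h stimulation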
Target sequence (Q99500 whole entry, looked up): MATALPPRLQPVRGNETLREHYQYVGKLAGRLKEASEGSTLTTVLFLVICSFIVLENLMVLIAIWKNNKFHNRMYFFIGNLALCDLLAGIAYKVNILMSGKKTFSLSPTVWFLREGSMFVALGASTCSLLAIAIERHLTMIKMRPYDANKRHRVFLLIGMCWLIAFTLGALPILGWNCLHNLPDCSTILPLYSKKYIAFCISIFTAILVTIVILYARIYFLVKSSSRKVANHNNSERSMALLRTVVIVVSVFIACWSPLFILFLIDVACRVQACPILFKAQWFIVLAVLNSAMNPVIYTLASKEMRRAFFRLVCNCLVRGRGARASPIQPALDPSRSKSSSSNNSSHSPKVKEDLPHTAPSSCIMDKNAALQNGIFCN
A number is an active result; 0 = inactive; - = no result shown. Hits are enriched below; roughly 1.3% of the tested compounds scored in any of these assays.

SMILES | PERK inhibitor | m-calpain inh | S1P4 ag | S1P4 antag | S1P3 antag
O=[N+]([O-])c1cc(Cl)c2cccnc2c1O | 0 | 0 | 0 | 0 | 0
CCN(CC)CCc1c(C)[nH]c(C(=O)OCc2ccccc2)c1C | 0 | 58 | 0 | 0 | -
COc1ccc(Nc2c(-c3ccc(C)cc3)nc3cnccn23)cc1 | 0 | 74.7 | 0 | 0 | 0
O=C(N=Nc1c(O)[nH]c2ccc([N+](=O)[O-])cc12)c1cc(-c2ccccc2Cl)nc2ccccc12 | 0 | 69.0 | 0 | 0 | 0
COc1cc(/C=C2/SC(=O)NC2=O)ccc1Oc1ccc([N+](=O)[O-])cc1[N+](=O)[O-] | 0 | 63 | 0 | 0 | 0
C#CC(C)(C)NC(=O)c1ccc(-c2ccccc2F)cc1 | 0 | 0 | 0 | 0 | 0
Cc1nc(N2CCN(C)CC2)c2sc(=S)n(-c3ccccc3)c2n1 | 0 | 0 | 0 | 0 | 0
CCOC(=O)c1nc(C)nc(Sc2n[nH]c(-c3ccc(C(C)(C)C)cc3)n2)c1C | 0 | 0 | 0 | 0 | 0
CCCOc1ccc(OCCN2CCCC(C)C2)cc1 (stereo not drawn) | 0 | 50.0 | 0 | 0 | 0
Cc1ccc2cc(CCNC(=O)c3cc4ccccc4o3)c(=O)[nH]c2c1C | 0 | 54 | 0 | 0 | 0
O=C(C1CCC(CNc2c(N3CCCCC3)c(=O)c2=O)CC1)N1CCCC1 (stereo not drawn) | 0 | 0 | 0 | 0 | 0
CC(NC(=O)c1ccccc1)c1ccc(F)cc1 (stereo not drawn) | 0 | 62 | 0 | 0 | 0
COc1cc(/C=C2\SC(=O)NC2=O)ccc1Oc1ccc([N+](=O)[O-])cn1 | 0 | 0 | 0 | 0 | 0
COc1ccc(-c2[nH]ncc2CN(C)CCN2CCOCC2)cc1F | 3.0 | 0 | 0 | 0 | 0
COc1cc(C2=NOC(C(=O)Nc3ccc(C)cc3)C2)cc(OC)c1OC (stereo not drawn) | 0 | 0 | 0 | 0 | 0
CSCC(CO)NS(=O)(=O)c1ccc(C)cc1 (stereo not drawn) | 2.9 | 0 | 0 | 0 | 0
C[C@@H](C(=O)NCCCCCC(=O)O)n1nnc2ccccc2c1=O | 0 | 0 | 0 | 0 | 0
CCCCCCCCCCn1c2c(c(=N)c3c1CCC3)CCC2 | 0 | 54 | 0 | 0 | -
Cc1[nH]c(=S)[nH]c(=O)c1CCOc1ccccc1 | 3.1 | 0 | 0 | 0 | 0
CCC1C(=NO)C(CC)C(c2ccccc2)NC1c1ccccc1 (stereo not drawn) | 0 | 0 | 0 | 0 | 0
C=C(C)CNC(=S)N/N=C/c1ccc(NC(C)=O)cc1 | 0 | 62 | 0 | 0 | 0
O=C(NCCc1nnc2ccc(NCc3ccc(Cl)cc3)nn12)c1ccccc1 | 0 | 57 | 0 | 0 | 0
Nc1nc(SCc2ccc(Cl)cc2Cl)n[nH]1 | 0 | 0 | 0 | 0 | 0
Cc1cc(C(C)(C)C)oc1C(=O)N(CC(=O)NC1CCCC1)Cc1ccccc1Cl | 0 | 50 | 0 | 0 | -
Cc1nn(Cc2cccc(C(=O)N3CCCC(C)C3)c2)c(C)c1[N+](=O)[O-] (stereo not drawn) | 0 | 0 | 0 | 0 | 0
SMILES | PERK inhibitor | m-calpain inh | S1P4 ag | S1P4 antag | S1P3 antag
COc1cc(C2=NOC(C(=O)NC3CCCCC3)C2)cc(OC)c1OC (stereo not drawn) | 0 | 0 | 0 | 0 | 96.2
Cc1cc(NC(=O)CSc2nc3ccsc3c(=O)n2CCCC(=O)NCCc2ccccc2)no1 | 0 | 50.3 | 0 | 0 | 0
CCCCC(=O)OCC(=O)c1[nH]c(C)c(C(C)=O)c1C | 0 | 89.3 | 0 | 0 | 0
COC(=O)C(Cc1ccc(OC(=O)c2ccc(C(F)(F)F)cc2)cc1)N1Cc2ccccc2C1=O (stereo not drawn) | 0 | 70.9 | 0 | 0 | -
COc1ccc(OCC(=O)N/N=C/c2ccc(O[C@@H]3O[C@H](CO)[C@@H](O)[C@H](O)[C@H]3O)cc2)cc1 | 3.4 | 0 | 0 | 0 | -
Cc1ccc(S(N)(=O)=O)cc1NC(=O)C1CC2CCC1C2 (stereo not drawn) | 3.0 | 0 | 0 | 0 | -
Cc1ccc(Nc2cc(-c3ccccc3)nc3ncnn23)cc1 | 0 | 0 | 0 | 0 | 0
CCOC(=O)c1[nH]c2ccccc2c1NC(=O)CC | 0 | 0 | 0 | 0 | 55
O=[N+]([O-])c1cc(C(F)(F)F)ccc1NCCNC(=S)Nc1ccc(Cl)cc1 | 0 | 52 | 0 | 0 | -
Nc1nonc1-c1noc(CCCCCN2C(=O)c3ccccc3C2=O)n1 | 0 | 51.2 | 0 | 0 | 0
Nc1nc(-c2cc3ccccc3o2)cs1 | 0 | 0 | 0 | 0 | 0
COCCCNC(=O)CN1C(=O)c2ccccc2C1=O | 0 | 0 | 0 | 0 | 0
CCOC(=O)N1CCC(NC(=O)c2ccc3c(c2)ncn3C2CCCC2)CC1 | 0 | 77 | 0 | 0 | 0
CC(C)N(C(=O)CSc1nnnn1-c1ccc2c(c1)OCO2)C(C)C | 0 | 0 | 0 | 0 | 0
Cc1cccc2c1NC(=O)/C2=C\C(=O)c1cccs1 | 0 | 0 | 0 | 0 | -
O=C1c2cccc(O)c2C(=O)c2c(O)cccc21 | 0 | 0 | 0 | 0 | 0
CC(=O)Nc1cc(C(=O)OC(C(=O)c2ccccc2)c2ccccc2)ccc1C (stereo not drawn) | 0 | 66.5 | 0 | 0 | -
CN(O)/C=C1\C(=O)Nc2ccccc21 | 0 | 0 | 0 | 0 | -
O=S(=O)(NCc1ccccn1)c1ccccc1 | 0 | 0 | 0 | 0 | -
COc1cc(OC)cc(C(=O)NCC(=O)OCc2nc3ccccc3s2)c1 | 0 | 0 | 0 | 0 | 0
Cc1cc(C(=O)COc2ccc3ccc(=O)oc3c2)c(C)n1C | 0 | 0 | 0 | 0 | 0
COc1ccc(CNC(=O)C2CCN(S(=O)(=O)c3ccc(-c4nn[nH]n4)cc3)CC2)cc1 | 0 | 51 | 0 | 0 | 0
Cc1cc(C)nc(SCc2cnc(C)nc2N)n1 | 0 | 0 | 0 | 0 | 0
CN(C)C(=O)c1nc2ccc(Cl)cn2c1CN1CCCC(OCc2cccnc2)C1 (stereo not drawn) | 0 | 0 | 0 | 0 | 0
CC(C)n1c(C(F)(F)F)nc2cc(C(=O)N3CCCCC3)ccc21 | 0 | 0 | 0 | 0 | 0
SMILES | PERK inhibitor | m-calpain inh | S1P4 ag | S1P4 antag | S1P3 antag
CCC(C)[C@@H](C(=O)NCC1CCC(C(=O)O)CC1)n1nnc2ccccc2c1=O (stereo partly drawn) | 2.9 | 0 | 0 | 0 | -
Cc1ccc(NC(=S)NCCC(c2ccccc2)c2ccccc2)c(C)c1 | 0 | 0 | 0 | 0 | -
c1ccc(CCNc2ncnc3scc(C4COc5ccccc5O4)c23)cc1 (stereo not drawn) | 0 | 60 | 0 | 0 | -
CCOc1ccccc1Nc1nnc(Cc2ccccc2Cl)c(=O)[nH]1 | 0 | 63 | 0 | 0 | -
COc1ccc(-c2cc(C(F)F)n3ncc(C(=O)N4CCCCC4)c3n2)cc1 | 0 | 0 | 0 | 0 | -
Cc1nc2cc(NC(=O)Nc3ccccc3Cl)ccc2n1C | 0 | 0 | 0 | 0 | 0
COc1ccc(/C=C/C(=O)Nc2ccc(OC)nc2)cc1 | 0 | 0 | 0 | 0 | 0
